These results are taken from PubChem BioAssay (Tox21).

SMILES strings stand for the structures. Activity calls are given as the source filed them. Calls come from the whole dose curve.
% is set by controls: 0 for no effect and ±100 for the full control effect.

The experiment is described as follows: qHTS assay to identify small molecule agonists of the sonic hedgehog signaling (Shh) pathway (AID 1259368).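 Note: NIH/3T3-derived 3T3Gli1-Luc cells carrying a stable Gli1-driven firefly luciferase reporter; nearly all actives have a fitted effect of over 15% in size.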 Particulars: NIH/3T3 Gli1-Luc reporter, luciferase, 24 h; series mostly up to 92.4 µM; activity change: at the top concentration. From the text:
National Center for Advancing Translational Sciences [NCATS]
NIH Chemical Genomics Center [NCGC]
U.S. Environmental Protection Agency [EPA]
National Institutes of Environmental Health Sciences [NIEHS]
National Toxicology Program [NTP]
The sonic hedgehog (Shh) pathway is essential for normal embryonic development. Dysregulation of the Shh pathway can cause severe developmental defects in organs. Therefore chemicals that interfere with the pathway are potential developmental toxicants. A cell line designated 3T3Gli1-Luc (DMB/OARSA/CFSAN/FDA, Laurel, MD), a NIH/3T3 derived clone containing stably integrated Gli1-Luc reporter is used to detect chemical interference of the Shh pathway, by changes in the expression of the firefly Luc gene under the control of the Gli1 transcriptional response element. This cell line was used to screen Tox21 libraries for identifying and prioritizing the potential developmental toxicants that interfere Shh pathway.
3T3 Gli1-Luc cells were dispensed at 2,000 per well in 5uL of culture medium into white solid bottom 1536-well plates (Greiner Bio-One, Monroe, NC) using a Multidrop Combi (Thermo Scientific, Waltham, MA) dispenser. The assay plates were incubated at 37 C and 5% CO2 for 4hr, and then 23nL of compounds dissolved in DMSO and positive control were transferred using a Pintool station (Wako, San Diego, CA). The assay plates were incubated at 37C and 5% CO2 for 24hr. For luciferase read, 4uL of Amplite Luciferase reporter gene assay reagent (AAT Bioquest, Inc. Sunnyvale, CA) was added to each well of the assay plates using Flying Reagent Dispenser (FRD, Aurora Discovery, San Diego, CA) and incubated at room temperature for 30min. The luminescence signal was measured using a ViewLux plate reader (Perkin Elmer, Shelton, CT).
`C=C(C)C(=O)OCC[N+](C)(C)C`: the “activity change” value is 0.277% (inactive).

Regarding `CCc1cc(Cc2cc(CC)c(N)c(CC)c2)cc(CC)c1N`, the “activity change” value is -9.04% (inactive). Consider `CC(C)c1ccc2c(c1)CC[C@H]1[C@](C)(CN)CCC[C@]21C`, for which the “activity change” value was -13% (inactive).

Consider `COc1cc(-c2ccc(N=C=O)c(OC)c2)ccc1N=C=O`, for which the “activity change” value is 1.07% [at 42.5 µM, stronger effect = higher value] (inactive).

On to `CCN(CC)CCNC(=O)c1c(C)[nH]c(/C=C2\C(=O)Nc3ccc(F)cc32)c1C`, for which the “activity change” value is -5.13% [at 42.5 µM, stronger effect = higher value] (inactive).

In the case of `CCCCCCCC/C=C/CCCCCCCC1=NCCN1CCO`, the “activity change” value was -15.6% (inactive). For the compound `[Cl][Au]([Cl])[Cl]`, the “activity change” value was -12.1% (inactive).

Regarding `Cc1c(C)c2c(c(C)c1OC(=O)CCC(=O)O)CC[C@@](C)(CCC[C@H](C)CCC[C@H](C)CCCC(C)C)O2`, the “activity change” value was -3.64% (inactive).

For the compound `CCCC(c1cc(C(C)(C)C)c(O)cc1C)c1cc(C(C)(C)C)c(O)cc1C`, the “activity change” value was -19.6% (inactive).

For `CS(=O)(=O)CCNCc1ccc(-c2ccc3ncnc(Nc4ccc(OCc5cccc(F)c5)c(Cl)c4)c3c2)o1`, the “activity change” value is -2.54% [at 42.5 µM, stronger effect = higher value] (inactive).

Turning to `N=C1N=C(N)c2cc3ccccc3cc21`, the “activity change” value is -14.6% (inactive). The same measure, in the same setting: as for `CCOC(=O)O[C@H](C)OC(=O)c1ccc2c(c1)cc(C(=O)NC1CCN(C(C)C)CC1)n2Cc1cc(-c2ccc(Cl)s2)on1`, the figure is -13.9% (inactive); as for `O=c1cccccc1O`, -10.1% (inactive); as for `C[n+]1cc2c3c(ccc2c2ccc4cc5c(cc4c21)OCO5)OCO3`, -5.86% [at 18.9 µM, stronger effect = higher value] (inactive). Still for that read-out and setting: as for `CCCCCCCCCCCCCCCS(=O)(=O)Oc1ccccc1`, the figure is -0.0425% [at 42.5 µM, stronger effect = higher value] (inactive); as for `OCCN(CCO)c1nc(N2CCCCC2)c2nc(N(CCO)CCO)nc(N3CCCCC3)c2n1`, -0.571% [at 42.5 µM, stronger effect = higher value] (inactive). Still for that read-out and setting: to `O=[N+]([O-])c1cc(Cl)c(Cl)c(Cl)c1Cl` belongs -17.4% (inactive).

On to `NC(=NCCCCCCN=C(N)/N=C(\N)Nc1ccc(Cl)cc1)/N=C(\N)Nc1ccc(Cl)cc1`, for which the Potency result was “inactive”.

On to `CC1=NC(C)OC1C` (stereo not given), for which the “activity change” value is 6.18% (inactive). For `CCCCC(CC)CN=C(N)NC(N)=NCCCCCCN=C(N)NC(N)=NCC(CC)CCCC` (stereo not given), the “activity change” value was -7.13% [at 42.5 µM, stronger effect = higher value] (inactive). Same read-out and setting: to `CCCCCCCCCCCCc1ccc(O)cc1` belongs -13% (inactive); to `C=CC(=O)OCC(CO)(COC(=O)C=C)COC(=O)C=C`, -16.8% (inactive); to `CN(C)[C@@H]1C(=O)C(C(N)=O)=C(O)[C@@]2(O)C(=O)C3=C(O)c4c(O)ccc(Cl)c4[C@@H](O)[C@H]3C[C@@H]12`, -1.83% [at 42.5 µM, stronger effect = higher value] (inactive).

With `CCCCC(CC)COC(=O)c1ccccc1C(=O)O` (stereo not given), the “activity change” value was 3.45% (inactive). On the same count and under the same terms, to `CCN(Cc1cccnc1)C(=O)c1cccc(Cl)c1[C@]1(C)C(=O)N(Cc2ccc(OC)cc2OC)c2ccc(Cl)cc21` belongs -6.17% (inactive); to `c1ccc(CSCc2ccccc2)cc1`, 7.68% (inactive); to `CNc1ccc(O)cc1`, -20.8% (inactive). Still for that read-out and setting: to `Cc1cccc(S(=O)(=O)O)c1C` belongs 0.151% (inactive). In the case of `Oc1ccc2cc(SSc3ccc4cc(O)ccc4c3)ccc2c1`, the Potency result was “inactive”.

`Cc1cc(CCN2CCN(c3nsc4ccccc34)CC2)cc2c1NC(=O)CC2(C)C`: the “activity change” value is -13% (inactive). Turning to `COc1ccc(-c2ccc3cc(C(=O)O)ccc3c2)cc1C12CC3CC(CC(C3)C1)C2`, the “activity change” value was -1.91% [at 42.5 µM, stronger effect = higher value] (inactive). Still for that read-out and setting: as for `O=C1c2ccccc2Cc2ccccc21`, the figure is 9.92% (inactive); as for `NC(=O)CC[C@@H]1NC(=O)[C@H](Cc2ccccc2)NC(=O)[C@H](Cc2ccc(O)cc2)NC(=O)CCSSC[C@@H](C(=O)N2CCC[C@H]2C(=O)N[C@@H](CCCN=C(N)N)C(=O)NCC(N)=O)NC(=O)[C@H](CC(N)=O)NC1=O`, -0.128% [at 42.5 µM, stronger effect = higher value] (inactive). In the case of `CC[C@@]1(O)C(=O)OCc2c1cc1n(c2=O)Cc2c-1nc1ccccc1c2/C=N/OC(C)(C)C`, the “activity change” value was -3.23% [at 42.5 µM, stronger effect = higher value] (inactive). The same measure, in the same setting: to `CC[C@H]1O[C@]2(CC[C@@H]1C)C[C@@H]1C[C@@H](C/C=C(\C)C[C@@H](C)/C=C/C=C3\CO[C@@H]4[C@H](O)C(C)=C[C@@H](C(=O)O1)[C@]34O)O2` belongs -14.4% (inactive). Still for that read-out and setting: as for `Cc1cc(C2CCCCC2)n(O)c(=O)c1`, the figure is -6.03% [at 42.5 µM, stronger effect = higher value] (inactive). Regarding `CN1CCN(CCC(=O)N2c3ccccc3Sc3ccc(C(F)(F)F)cc32)CC1`, the “activity change” value is -4.52% [at 42.5 µM, stronger effect = higher value] (inactive). For the compound `CCCCCCCCOc1ccccc1C(=O)Nc1ccc(C(=O)OCC[N+](C)(CC)CC)cc1`, the “activity change” value was 2.91% [at 42.5 µM, stronger effect = higher value] (inactive). Same read-out and setting: as for `CC(C)(C)C(=O)OCOC(=O)[C@@H]1N2C(=O)[C@@H](NC(=O)[C@H](N)c3ccccc3)[C@H]2SC1(C)C`, the figure is -1.19% [at 42.5 µM, stronger effect = higher value] (inactive); as for `CCN1/C(=C/C=C/c2sc3ccccc3[n+]2CC)Sc2ccccc21`, -1.72% [at 18.9 µM, stronger effect = higher value] (inactive).
